The results in this text go back to ChEMBL document CHEMBL4888484, “Replenishing the malaria drug discovery pipeline: Screening and hit evaluation of the MMV Hit Generation Library 1 (HGL1) against asexual blood stage Plasmodium falciparum ,using a nano luciferase reporter read-out” (2022).

Hit rate of the full screen: of about 150,000 compounds, about 540 (0.36%) showed an effect of 50% or more. The entries come from a sample that favours strong results as a whole.

This test relates to Plasmodium falciparum. The test can be described thus: Primary screen in NF54 nanoGlo assay, in single point, at 2uM, 72h; a lower Z score goes with more inhibition. Format: functional, Erythrocyte. To be noted: timepoint 72 hour.
One may read the % Inhibition as the relative decrease from the control value, in per cent. Regarding `COCC(O)CN1CCC(NC2CCCc3cc(F)ccc32)CC1` (stereo not drawn), the “% Inhibition” value is 1% and the Z score is -0.12.

Turning to `O=C(Nc1ccc(N2CCOCC2)cc1)[C@H]1CCN(c2cn[nH]c(=O)c2)C1`, the “% Inhibition” value was -14% and the Z score is given as 1.91.

On to `Cc1cc(C)nc(-c2cccc(C(=O)NC[C@H]3CCOC3)c2)n1`, for which the “% Inhibition” value is listed as -2% and the Z score amounted to 0.19.

Turning to `CC(C)(Oc1ccc(Cl)cc1)C(=O)Nc1c2c(nn1C(C)(C)C)CS(=O)(=O)C2`, the “% Inhibition” value came out at -14% and the Z score is reported as 2.68.

For `CCc1ocnc1C(=O)NC1CCCCCC1C(=O)OC` (stereo not drawn), the “% Inhibition” value came to -7% and the Z score is 0.61.

Regarding `C[C@@H]1CN(CCCCO)CCN1C(=O)OC(C)(C)C`, the “% Inhibition” value is reported as -1% and the Z score was 0.08.

As for `Cc1ccc(F)c(NS(=O)(=O)c2cc(-c3ccn[nH]3)oc2C)c1`, the “% Inhibition” value amounted to 2% and the Z score was -0.25.

In the case of `CC1CCN(c2nccnc2Oc2ccc(C(=O)NCc3ccccc3Cl)cc2)CC1`, the “% Inhibition” value came to 67% and the Z score is -10.64.

`CCOC(=O)C1(C(=O)NCc2cc(C)on2)CCCC1`: the “% Inhibition” value was 7% and the Z score is on record as -0.84.

For the compound `CC(C)(C)c1cc(CN2CCN(S(N)(=O)=O)CC2)n[nH]1`, the “% Inhibition” value was 72% and the Z score is reported as -0.86.

As for `Nc1c(Br)cc2oc(-c3ccc4ccccc4c3)nc2c1Br`, the “% Inhibition” value is 36% and the Z score is on record as -1.3.

`CC(=O)c1cccc(NC(=O)[C@@]23CCC(=O)N2c2ccccc2C(=O)N3C)c1`: the “% Inhibition” value is 84% and the Z score is on record as -11.29.

Turning to `O=C(NC1CC1c1ccc(F)cc1)N1CCN(c2ccccc2O)CC1` (stereo not drawn), the “% Inhibition” value was -7% and the Z score was determined as 1.5.

`CC(=O)NCCn1ccnc1-c1ccc(F)c(F)c1F`: the “% Inhibition” value is on record as -9% and the Z score is 1.18.

Turning to `CCN1CCN(Cc2cccc3cccnc23)C(C)(C)C1=O`, the “% Inhibition” value is -9% and the Z score turned out to be 1.65.

With `CCOc1ccc2nc(CN(C)[C@@H]3CCCC[C@@H]3O)ccc2c1`, the “% Inhibition” value is -18% and the Z score is reported as 1.9.

Consider `O=C(Nc1[nH]c(=O)ncc1F)c1cc(F)c(F)cc1Br`, for which the “% Inhibition” value amounted to 91% and the Z score is -7.85.

For `CCOc1cc2c(cc1CN1CCN(C)[C@]3(CCC(=O)N(C)CC3)C1)CCC2`, the “% Inhibition” value is recorded as -10% and the Z score was 1.92.

On to `COc1ccc(NC(=O)c2sc3nc(C)c(C(=O)Nc4ccc(C)cc4C)c(-c4ccccc4Cl)c3c2N)cc1`, for which the “% Inhibition” value is 38% and the Z score was -3.76.

On to `Oc1ccc2ncccc2c1[C@@H](Nc1ccccn1)c1cccc(Cl)c1`, for which the “% Inhibition” value is recorded as 34% and the Z score is listed as -3.9.

For `CCCN1CCN(C(=O)c2ccnc(N3CCN[C@H](c4ccccc4)C3)c2)CC1`, the “% Inhibition” value was found to be -13% and the Z score came out at 1.36.

On to `COc1ccccc1N(C)Cc1c(C)noc1C`, for which the “% Inhibition” value is on record as 7% and the Z score is -0.98.

For the compound `O=c1c2ccccc2nc(Cc2ccccc2)n1Nc1ccccc1`, the “% Inhibition” value is recorded as -13% and the Z score amounted to 1.76.

Take `COc1ccnc(CN2CCC[C@H](c3nc(-c4ccccc4)c[nH]3)C2)c1OC`: the “% Inhibition” value is 69% and the Z score is reported as -7.6.

With `Cc1c2c(=O)n(-c3nc4ccccc4s3)n(Cc3ccc(F)cc3)c2cc(=O)n1CCCN1CCOCC1`, the “% Inhibition” value stood at 32% and the Z score is recorded as -3.58.

With `COc1cc(Cl)c(C)cc1NC(=O)c1cc(=O)n(-c2ccc(C)cc2)[nH]1`, the “% Inhibition” value was found to be 53% and the Z score is recorded as -6.9.

As for `O=C(Cc1ccc(N(Cc2cccc(F)c2)C(=O)c2cccc(F)c2)cc1)NCCN1CCCCC1`, the “% Inhibition” value is recorded as 57% and the Z score is reported as -2.67.

`Cc1sc2nc(-c3ccccn3)nc(NCC(=O)N3CCC(O)CC3)c2c1-c1ccccc1`: the “% Inhibition” value was found to be 25% and the Z score is reported as -2.12.

`O=C(NC1(c2ncon2)CCOCC1)c1cc2ccccn2c1`: the “% Inhibition” value came to -4% and the Z score is recorded as 0.42.

Consider `Cn1cc([C@@H]2CCCN2Cc2nccn2Cc2ccccc2)cn1`, for which the “% Inhibition” value is given as -5% and the Z score amounted to 0.74.

Regarding `NC1CCC(C(=O)NCC2(c3ccccc3Cl)CCOCC2)C1` (stereo not drawn), the “% Inhibition” value was determined as 8% and the Z score is -1.21.

Take `COc1ccc(-c2cn3c(C(=O)N4CCNC(=O)C4)csc3n2)cc1F`: the “% Inhibition” value was -19% and the Z score was 2.43.

Take `CCc1ccc(-c2cc3n(n2)C[C@@](C)(C(=O)NC2CCCCC2)N(c2cccc(C)c2C)C3=O)cc1`: the “% Inhibition” value is listed as -2% and the Z score stood at 0.32.

Turning to `CCOc1ccc(-[n+]2cc(-c3ccccc3)n3c2CCC3)cc1`, the “% Inhibition” value is 68% and the Z score is given as -6.48.

Turning to `CC(C(=O)Nc1nccs1)N1CCCC(c2ccn[nH]2)C1` (stereo not drawn), the “% Inhibition” value is listed as 50% and the Z score was -9.08.

`CC(C)c1ccc(CCCNS(N)(=O)=O)cc1`: the “% Inhibition” value was 7% and the Z score stood at -0.97.

Turning to `COC(=O)c1ccc(C)c(OCc2cn3ccccc3c2C#N)c1`, the “% Inhibition” value is given as -17% and the Z score was determined as 2.14.

Take `CC[C@H](C)N1CC(=O)N(c2ccns2)C1=O`: the “% Inhibition” value is on record as -14% and the Z score turned out to be 2.59.

As for `Cc1ccccc1OC[C@@H](O)CN(C(C)C)C(C)C`, the “% Inhibition” value was determined as -2% and the Z score was 0.31.

With `COc1ccc(CN2C[C@H]3CC[C@@H](C2)N(C(=O)c2nc(C)c[nH]2)C3)cc1`, the “% Inhibition” value is given as -2% and the Z score came out at 0.32.

Consider `C=C1C(C)(C)[C@@H]2CC[C@@]1(C(=O)N1CCn3c(C(N)=O)cnc3C1)C2`, for which the “% Inhibition” value is -14% and the Z score is on record as 2.1.

As to `c1c[nH]c(-c2nc(C3CCOCC3)n[nH]2)c1`, the “% Inhibition” value is recorded as -6% and the Z score came to 1.12.

Turning to `Cc1ccc(N2C(=O)C[C@]3(CC3(c3ccccc3)c3ccccc3)C2=O)cc1`, the “% Inhibition” value was found to be 73% and the Z score was found to be -0.64.

As for `CC(C)CCn1c(=O)c(-c2ccc3ccccc3n2)cc2ccccc21`, the “% Inhibition” value was -1% and the Z score is 0.07.

For `CC1(C(=O)N2CC3CCCCC3C2)CCCC1` (stereo not drawn), the “% Inhibition” value stood at -24% and the Z score is 2.4.

Turning to `COCCN1CCC(CN(Cc2ccncc2)Cc2nc3ccc(F)cc3[nH]2)CC1`, the “% Inhibition” value was 0% and the Z score turned out to be 0.04.

In the case of `C[C@@H](CO)N(C)S(=O)(=O)[C@H]1C[C@@H]1c1ccc(Br)cc1`, the “% Inhibition” value is listed as 1% and the Z score is -0.19.

For the compound `Cc1nc(C(=O)Nc2[nH]c(=O)ncc2F)c(-c2ccccc2)o1`, the “% Inhibition” value stood at 80% and the Z score is -7.61.

In the case of `CC1=NO[C@H](C(=O)NCC2(Cn3ccnc3C)CC2)C1`, the “% Inhibition” value was found to be -4% and the Z score is listed as 0.75.

As for `CCCCc1ccc(-n2c(NS(=O)(=O)c3ccc(Cl)cc3)c(S(=O)(=O)c3ccc(C)cc3)c3nc4ccccc4nc32)cc1`, the “% Inhibition” value stood at 4% and the Z score is -0.41.

`Cc1cc(NC(=O)C2CCC(C3CC3)CC2)n2ncnc2n1` (stereo not drawn): the “% Inhibition” value is given as -7% and the Z score stood at 0.83.

Consider `Nc1ccc(C2(c3ccc(N)cc3)c3ccccc3C(=O)c3ccccc32)cc1`, for which the “% Inhibition” value came out at 18% and the Z score is -2.61.

For `Cc1ccc(CCN2CCC[C@@H]2C(=O)O)cc1`, the “% Inhibition” value turned out to be 3% and the Z score is -0.5.

On to `Cc1noc(Cl)c1CC(=O)N1CCCC(C)(C)CC1`, for which the “% Inhibition” value is given as 44% and the Z score was determined as -6.85.
